Test results as given in PubChem BioAssay AID2284330 (EPA ToxCast).
Records with an inconclusive call do not appear. The source made the active and inactive calls. How the source made its calls: active means hit-call score of the fitted dose curve at least 0.9, where 1 is the maximum; inconclusive means response in the unintended direction; inactive means score below 0.9.

These compounds were tested on frog Glucocorticoid Receptor (GR), gene 397897 (assay: ATG_frGR_EcoTox2: Attagene TRANS-FACTORIAL EcoTox-2 HepG2 Assay for frog Glucocorticoid Receptor (GR)).
Description: ATG_EcoTox2 is a cell-based, multiplexed assay created by modifying the existing Attagene TRANS-FACTORIAL system to include a panel of nuclear receptors from some or all the following species: human (Homo sapiens), african clawed frog (Xenopus laevis), rainbow trout (Oncorhynchus mykiss), japanese medaka (Oryzias latipes), and zebrafish (Danio rerio). The ECOTOX2-FACTORIAL format uses HepG2, a human liver cell line, with measurements taken at 24 hours after chemical dosing in a 24-well plate. ATG_frGR_EcoTox2 is one of 29 assay components calculated in the ATG_EcoTox2 assay. It is designed to make measurements of mRNA induction, a form of inducible reporter, as detected with fluorescence intensity signals by Reverse transcription polymerase chain reaction (RT-PCR) and Capillary electrophoresis technology.The assay endpoint ATG_frGR_EcoTox2 was analyzed in the positive analysis fitting direction relative to DMSO as the negative control and baseline of activity. Using a type of inducible reporter, measures of mRNA for gain-of-signal activity can be used to understand the reporter gene at the transcription factor-level as they relate to the gene for glucocorticoid receptor. Furthermore, this assay endpoint can be referred to as a primary readout, because this assay has produced multiple assay endpoints where this one serves a reporter gene function. […]
Human liver HepG2 cells are transiently transfected with multiple reporter transcription units (MRTUs) in 6-well plates using FuGene 6 reagent (Roche; 3 ml FuGene/1 mg DNA). […] A major difference between the CIS and TRANS system is that in CIS activities of endogenous TFs are measured, whereas the TRANS assay evaluates changes in activities of exogenous, chimeric NR-Gal4 proteins. […] The fragments were purified using Qiaquick PCR columns (Qiagen), analyzed on an ABI 3130xL genetic analyzer (Applied Biosystems) with peak positions identified by using a set of X-rhodamine (ROX)-labeled MapMarker1000 molecular weight standards (BioVentures). […]
In the case of `O=S(=O)(O)C(F)(F)C(F)(F)C(F)(F)C(F)(F)C(F)(F)C(F)(F)F`, the outcome is reported as “inactive”.
With `CCCCOCN(C(=O)CCl)c1c(CC)cccc1CC` the outcome was “inactive”.
For `O=P(Oc1ccccc1)(Oc1ccccc1)Oc1ccccc1`, the outcome was “inactive”.
